The values below come from PubChem BioAssay (NCI).

A short description of experiment [1]: NCI Yeast Anticancer Drug Screen. Data for the rad50 strain (AID 155).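 Note: 0% = growth of vehicle-only cultures of the same strain.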 The conditions noted are these: S. cerevisiae rad50 strain growth inhibition, stronger effect = higher value; at 50.0 µM unless noted. The method in brief:
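Genetically altered yeast (DNA repair pathway); compound treatment; growth inhibition vs vehicle ctrl.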

Experiment [2] in a line: NCI Yeast Anticancer Drug Screen. Data for the mec2-1 strain (AID 157). The conditions noted are these: S. cerevisiae mec2-1 strain, stronger effect = higher value; at 50.0 µM unless noted. The method in brief:
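Yeast mec2-1 mutant treated with compound. Readout: growth inhibition vs vehicle controls.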

Experiment [3] is described as follows: NCI Yeast Anticancer Drug Screen. Data for the sgs1 mgt1 strain (AID 161).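 Note: 0% = growth of cultures given vehicle only.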 To be noted: S. cerevisiae sgs1 mgt1 strain, stronger effect = higher value; at 50.0 µM unless noted. The method in brief: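 Genetically altered yeast, compound exposure, growth inhibition relative to vehicle.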
Experiment [4] in a line: NCI Yeast Anticancer Drug Screen. Data for the cln2 rad14 strain (AID 165).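 Note: 0% = growth equal to vehicle treated cultures.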 The conditions noted are these: S. cerevisiae cln2 rad14 strain, stronger effect = higher value; at 50.0 µM unless noted. In outline: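 cln2 rad14 yeast strain; compound exposure; growth inhibition read vs vehicle controls.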
Experiment [5] can be described thus: NCI Yeast Anticancer Drug Screen. Data for the bub3 strain (AID 167). To be noted: S. cerevisiae bub3 mutant strain, stronger effect = higher value; at 50.0 µM unless noted. The method in brief:
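Yeast carrying a defined mutation is treated with each compound, and growth is compared with that of vehicle-exposed cells to give inhibition.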

The nature of experiment [6]: NCI Yeast Anticancer Drug Screen. Data for the mlh1 rad18 strain (AID 175). To be noted: S. cerevisiae mlh1 rad18 strain growth inhibition, stronger effect = higher value; at 50.0 µM unless noted. In outline: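 Yeast w/ defined DNA-repair lesions; compound exposure; growth vs vehicle controls → % inhibition.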

This is part of a sample that, as a whole, favours compounds with a hit. Of some 79,000 tested, about 15% had one in any assay. Values without a mark were called inactive. Active and inactive are the calls of the source. Cut-off read from the data, not from the text of the source: active = growth inhibition above about 70%; inactive = the rest.

With `COC(C)(/C(C)=N/O)c1ccc(-c2ccccc2)cc1` (stereo not given), the growth inhibition is 7.85% in experiment [1]; -7.95% in experiment [2]; 2.8% in experiment [3]; -0.65% in experiment [4]; 16.6% in experiment [5]; 19.7% in experiment [6].

On to `CC1/C(=N\O)CC2C3(C)CCC2(C(C)C(=O)O)C(=O)C13` (stereo not given), for which the growth inhibition is 4.75% in experiment [1]; 9.1% in experiment [2]; 2.2% in experiment [3]; 8.55% in experiment [4]; 8.9% in experiment [5]; 20.6% in experiment [6].

Consider `CC(C)C1N(N2C(=O)CS(=O)(=O)C2C(C)C)C(=O)CS1(=O)=O` (stereo not given), for which the growth inhibition in experiment [1] is 3.45%; in experiment [2], -15.1%; in experiment [3], -6.8%; in experiment [4], 6.75%; in experiment [5] it was -9.15%; in experiment [6], 24.3%.

Take `Oc1ccc(Br)cc1/C=N/N1CCN(/N=C/c2cc(Br)ccc2O)CC1`: the growth inhibition is 22.9% in experiment [1]; 6.2% in experiment [2]; 35.2% in experiment [3]; 14.9% in experiment [4]; 1.7% in experiment [5]; 25.1% in experiment [6].

`COc1ccc(NC(=O)C(C)Oc2ccc(OCC3CCCCC3)cc2)cc1` (stereo not given): the growth inhibition is -22.9% in experiment [1]; -40.5% in experiment [2]; -42% in experiment [3]; -26.1% in experiment [4]; -56.9% in experiment [5]; -29.6% in experiment [6].

In the case of `CC(=O)OC1CCC2(C)C(CCC3(C)C2C(=O)C=C2C4CC(C)(C(=O)O)CCC4(C)CCC23C)C1(C)C` (stereo not given), the growth inhibition in experiment [1] was -3.8%; in experiment [2] it was -9.5%; in experiment [3], -13%; in experiment [4] it was -4.25%; in experiment [5] it was -5.75%; in experiment [6], -8.5%.

Turning to `O=CC(=O)C(O)C(O)C(O)CO` (stereo not given), the growth inhibition in experiment [1] was 9.5%; in experiment [2], 22.9%; in experiment [3], 26.2%; in experiment [4], -0.05%; in experiment [5] it was -4.95%; in experiment [6], 19.4%.

Take `COc1ccc(C=Nc2ccccc2C(=O)O)cc1`: the growth inhibition in experiment [1] was 0.2%; in experiment [2] it was 7.1%; in experiment [3], 0.65%; in experiment [4] it was -41.9%; in experiment [5], 24.3%; in experiment [6], 5.9%.

Regarding `COc1ccc(C)cc1NC(=O)Nc1ccccc1F`, the growth inhibition in experiment [1] was 6.9%; in experiment [2], 15.2%; in experiment [3], 6.15%; in experiment [4], 3.3%; in experiment [5], -0.4%; in experiment [6], 5.15%.

Turning to `O=C1CCC(=O)N1C(c1ccccc1)c1ccccc1`, the growth inhibition in experiment [1] is -10.4%; in experiment [2] it was 6.95%; in experiment [3], 5.85%; in experiment [4] it was -30.9%; in experiment [5], 20.9%; in experiment [6] it was -6.2%.

With `NC(N)=Nc1ccc(-c2ccc(N=C(N)N)cc2)cc1`, the growth inhibition was -9.35% in experiment [1]; 6.4% in experiment [2]; 0.85% in experiment [3]; -22.2% in experiment [4]; -24.9% in experiment [5]; -7.95% in experiment [6].

With `CCCCC1=C(c2ccccc2)/C(=N/Nc2ccc([N+](=O)[O-])cc2[N+](=O)[O-])c2ccccc21`, the growth inhibition in experiment [1] is 12.7%; in experiment [2] it was -1.45%; in experiment [3] it was 5.65%; in experiment [4], -2.85%; in experiment [5], 1.2%; in experiment [6], 9%.

On to `COC(=O)C1NC(=O)C(N2C(=O)c3ccccc3C2=O)=CSC1(C)C` (stereo not given), for which the growth inhibition in experiment [1] is -15.8%; in experiment [2], -3.05%; in experiment [3] it was 1.15%; in experiment [4], -11.6%; in experiment [5], -48%; in experiment [6], -7.2%.

As for `CSCCC(NC(=O)OCc1ccccc1)C(=O)O` (stereo not given), the growth inhibition in experiment [1] is -31.4%; in experiment [2] it was -0.6%; in experiment [3], 5.05%; in experiment [4], -25.2%; in experiment [5], -4.5%; in experiment [6], -4.45%.

`CC(C)=CC1C(C(=O)Oc2ccccc2C(C)C)C1(C)C` (stereo not given): the growth inhibition in experiment [1] is -3.8%; in experiment [2], -11.2%; in experiment [3], 2.6%; in experiment [4] it was -22.6%; in experiment [5], -27%; in experiment [6] it was 4.6%.

For the molecule `CC(=O)C[n+]1cccc(Br)c1`, the growth inhibition was -6.7% in experiment [1]; 8.7% in experiment [2]; 10.2% in experiment [3]; -8.15% in experiment [4]; 9.5% in experiment [5]; -5.9% in experiment [6].

Regarding `CN1C(C)(C)CC(=O)C(Br)C1(C)C` (stereo not given), the growth inhibition is -37.8% in experiment [1]; -45% in experiment [2]; -33.8% in experiment [3]; -6.2% in experiment [4]; -6.75% in experiment [5]; -29.4% in experiment [6].

Turning to `COc1cc2c(cc1OCc1ccccc1)C(Cc1cc(Br)sc1Br)=NCC2`, the growth inhibition in experiment [1] is 57.8%; in experiment [2], 58.5%; in experiment [3], 54%; in experiment [4] it was 50.3%; in experiment [5], 70.5% (active); in experiment [6], 43.4%.

As for `CCOC(=O)CC1(N)CC2c3ccccc3OC(=O)C2C(=O)N1` (stereo not given), the growth inhibition is 10.6% in experiment [1]; 15.1% in experiment [2]; 6.15% in experiment [3]; 0.45% in experiment [4]; -2.8% in experiment [5]; -33.6% in experiment [6].

Regarding `Clc1cccc(C2SCc3nc4ccccc4n32)c1` (stereo not given), the growth inhibition in experiment [1] is 17%; in experiment [2], -3.95%; in experiment [3], 46.1%; in experiment [4], 15.3%; in experiment [5], 5.9%; in experiment [6], 32.1%.
